Laboratory results taken from PubChem BioAssay (NCATS).
Results filed as inconclusive are left out. Entries that show only a call come without a potency. Calls of active or inactive are those of the source. Calls follow the shape of the full dose curve; tested in HEK293 reporter line.

Assay: qHTS for Inhibitors of the Functional Ribonucleoprotein Complex (vRNP) of Lassa (LASV) Arenavirus: Viability assay - alamar blue signal for LASV Primary Screen (AID 1347083)
Details: cell viability, alamar blue fluorescence (LASV minigenome counter-screen); series mostly up to 57.5 µM
Also: nearly all actives have a fitted effect of over 80% in size.
Potency is read from the fitted curve at half-maximal effect.

SMILES | Potency
c1cc(-c2cnn3cc(-c4ccc(OCCN5CCCCC5)cc4)cnc23)ccn1 | 17.2 µM (active)
CC(=O)c1c(C)c2cnc(Nc3ccc(N4CCNCC4)cn3)nc2n(C2CCCC2)c1=O | 30.6 µM (active)
O=C(Nc1ccccc1-c1ccc(Cl)cc1)c1cccnc1Cl | inactive
CCN(CC)CCCCNc1ncc2cc(-c3cc(OC)cc(OC)c3)c(NC(=O)NC(C)(C)C)nc2n1 | 19.3 µM (active)
Cc1ccc(NC(=O)c2cccc(C(C)(C)C#N)c2)cc1Nc1ccc2ncn(C)c(=O)c2c1 | 17.2 µM (active)
CCc1cc(Nc2nccc(-c3c(-c4ccc(OC)c(C(=O)Nc5c(F)cccc5F)c4)nc4ccccn34)n2)c(OC)cc1N1CCC(N2CCN(S(C)(=O)=O)CC2)CC1 | inactive
CN(C)CCCN=c1c2ccccc2n(C)c2[nH]c(=O)n(C)c(=O)c12 | 19.3 µM (active)
O=S(=O)(c1ccc(Cl)cc1)c1ccc(Cl)cc1 | inactive
CC1(C)CC/C(=C/c2ccc(Cl)cc2)C1(O)Cn1cncn1 (centres undefined) | inactive
COC(C)(C)CCCC(C)C/C=C/C(C)=C/C(=O)OC(C)C (centres undefined) | inactive
CCCCCC[C@H]1C(=O)O[C@H](C)[C@H](NC(=O)c2cccc(NC=O)c2O)C(=O)O[C@@H](C)[C@@H]1OC(=O)CC(C)C | 4.32 µM (active)
Cc1cnc(-c2cnc(NCCNc3ccc(C#N)cn3)nc2-c2ccc(Cl)cc2Cl)[nH]1 | inactive
C=CCC1=C(C)C(OC(=O)C2C(C=C(C)C)C2(C)C)CC1=O (centres undefined) | inactive
CCNC(=O)C[C@@H]1N=C(c2ccc(Cl)cc2)c2cc(OC)ccc2-n2c(C)nnc21 | 3.06 µM (active)
CC(=O)N(C)C1(c2ccccc2)CCN(CCC[C@]2(c3ccc(Cl)c(Cl)c3)CCCN(C(=O)c3ccccc3)C2)CC1 | inactive
CCOc1ccc(Nc2nc(-c3c(C)nc4ccccn34)cs2)cc1 | 0.0049 µM (active)
O=C(Nc1cccnc1)N1CCC(Cc2cccc(Oc3ccc(C(F)(F)F)cn3)c2)CC1 | 15.3 µM (active)
CN(C)CC=CC(=O)Nc1cc2c(Nc3ccc(F)c(Cl)c3)ncnc2cc1O[C@H]1CCOC1 | 24.3 µM (active)
Cc1c(N)nc([C@H](CC(N)=O)NC[C@@H](N)C(N)=O)nc1C(=O)N[C@H](C(=O)N[C@@H](C)[C@H](O)[C@@H](C)C(=O)N[C@@H](C(=O)NCCc1nc(-c2nc(C(=O)NCCC[S+](C)C)cs2)cs1)[C@@H](C)O)C(O[C@H]1O[C@H](CO)[C@H](O)[C@@H](O)[C@@H]1O[C@H]1O[C@H](CO)[C@@H](O)[C@H](OC(N)=O)[C@H]1O)c1cnc[nH]1 (some centres undefined) | 7.69 µM (active)
Cc1cc([C@@H](C)Nc2ccccc2C(=O)O)c2nc(N3CCOCC3)cc(=O)n2c1 | 5.59 µM (active)
Nc1ccc(Cl)cc1N | inactive
C#C[C@]1(O)C=C[C@@H]2[C@@H]3CCC4=CC(=O)CC[C@@H]4[C@H]3CC[C@@]21CC | inactive
COC(=O)c1c(Cl)c(Cl)c(C(=O)OC)c(Cl)c1Cl | inactive
CC(C)c1ccc2c(c1)c(SC(C)(C)C)c(CC(C)(C)C(=O)O)n2Cc1ccc(Cl)cc1 | 12.2 µM (active)
CC(C)Oc1cccc(NC(=O)c2ccccc2C(F)(F)F)c1 | inactive
O=[N+]([O-])c1c2ccccc2cc2ccccc12 | inactive

Assay: qHTS for Inhibitors of the Functional Ribonucleoprotein Complex (vRNP) of Lymphocytic Choriomeningitis Arenaviruses (LCMV): Viability assay - alamar blue signal for LCMV Primary Screen (AID 1347085)
Details: alamar blue viability counter-screen, LCMV vRNP screen cells; series mostly up to 57.5 µM

SMILES | Potency
CO[C@H]1CCC(O[C@H]2C[C@H]([C@]3(C)CC[C@]4(C[C@H](O)[C@@H](C)[C@@H]([C@@H](C)C=C(C)C(=O)[C@H](C)C[C@H](C)C(=O)O)O4)O3)O[C@]3(O[C@@H]([C@H]4O[C@@](O)(CO)[C@H](C)C[C@H]4C)C[C@H]3C)[C@H]2C)O[C@H]1C (some centres undefined) | inactive
O=C(Nc1ccccc1-c1ccc(Cl)cc1)c1cccnc1Cl | inactive
CCc1cc(Nc2nccc(-c3c(-c4ccc(OC)c(C(=O)Nc5c(F)cccc5F)c4)nc4ccccn34)n2)c(OC)cc1N1CCC(N2CCN(S(C)(=O)=O)CC2)CC1 | 21.7 µM (active)
O=S(=O)(c1ccc(Cl)cc1)c1ccc(Cl)cc1 | inactive
COC(C)(C)CCCC(C)C/C=C/C(C)=C/C(=O)OC(C)C (centres undefined) | inactive
CCCCCC[C@H]1C(=O)O[C@H](C)[C@H](NC(=O)c2cccc(NC=O)c2O)C(=O)O[C@@H](C)[C@@H]1OC(=O)CC(C)C | 4.85 µM (active)
COc1ccc(C(c2ccc(OC)cc2)C(Cl)(Cl)Cl)cc1 | inactive
CCNC(=O)C[C@@H]1N=C(c2ccc(Cl)cc2)c2cc(OC)ccc2-n2c(C)nnc21 | 1.22 µM (active)
Nc1ccc(Cl)cc1N | inactive
C#C[C@]1(O)C=C[C@@H]2[C@@H]3CCC4=CC(=O)CC[C@@H]4[C@H]3CC[C@@]21CC | inactive
COc1ccc(C(=O)c2c(C)n(CCN3CCOCC3)c3cc(I)ccc23)cc1 | inactive
CC(C)Oc1cccc(NC(=O)c2ccccc2C(F)(F)F)c1 | inactive
O=[N+]([O-])c1c2ccccc2cc2ccccc12 | inactive
